In PubChem BioAssay (EPA / NIEHS):
Several values for one entry are separate records, joined by “and”; a condition that tells them apart may be missing. Equal entries are not always repeated. Results filed as inconclusive are left out. A structure can be active in one record and inactive in another. Activity calls are given as the source filed them. Rule for the calls, unless noted: active = hit-call score of the fitted dose curve at least 0.9, where 1 is the maximum; inactive = score below 0.9.

Legend:
[1] = APR_HepG2_CellCycleArrest_24hr: Apredica 24-hour HepG2 Assay for Cell Cycle Arrest (AID 2282905); details: imaging, actives raise or lower the signal;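 note: cell cycle arrest scored as ratio of 2N to 4N nuclear DNA content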
How it was run: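 HepG2 cells were exposed to compounds at 0.39–200 uM (ten concentrations, duplicate) in 0.5% v/v DMSO for 24 hr. After formaldehyde fixation and Triton permeabilization, Hoechst 33342-stained nuclei were imaged at 20x; DNA content was quantified, with bidirectional fitting against DMSO.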

[2] = APR_HepG2_CellLoss_24hr: Apredica 24-hour HepG2 Assay for Cell Loss (AID 2282908); details: high-content imaging;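 for AC50: fit in both directions so a hit may be cell loss or gain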
How it was run: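 Compounds were tested at 0.39–200 uM in duplicate with 0.5% v/v DMSO final. Cells were then fixed in 3.7% formaldehyde, Hoechst 33342 nuclei were imaged at 20x by HCS, and cell number was fitted bidirectionally against DMSO.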

[3] = APR_HepG2_MicrotubuleCSK_24hr: Apredica 24-hour HepG2 Assay for Microtubule CSK Stabilty (AID 2282909); details: HepG2 microtubule cytoskeleton imaging, actives raise or lower the signal
How it was run: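 HepG2 cells exposed 24 h to compounds at 0.39–200 uM (duplicate, 0.5% v/v DMSO final), then fixed, permeabilized and immunostained for alpha-tubulin with Hoechst 33342. Cytoskeleton imaged at 20x; bidirectional fit versus DMSO baseline.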

[4] = APR_HepG2_MitoMembPot_24hr: Apredica 24-hour HepG2 Assay for Mitochondrial Membrane Potential (AID 2282911); details: imaging, actives raise or lower the signal
How it was run: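 Mitochondrial membrane potential imaged via MitoTracker Red CMXRos (250 nM, 30 min pre-fixation) in fixed HepG2 cells with Hoechst nuclear identification. Ten concentrations 0.39–200 uM, 24 h treatment, 0.5% DMSO; CCCP as positive control.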

[5] = APR_HepG2_MitoMass_24hr: Apredica 24-hour HepG2 Assay for Mitochondrial Mass (AID 2282912); details: high-content imaging, actives raise or lower the signal
How it was run: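 Human HepG2 liver cells were exposed for 24 hr to compounds at 0.39–200 uM (duplicates, 0.5% v/v DMSO final). They were stained live with 250 nM MitoTracker Red CMXRos for 30 min, fixed in 3.7% formaldehyde, and imaged by HCS fluorescence; signals were fitted bidirectionally against DMSO.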

[6] = APR_HepG2_CellCycleArrest_72hr: Apredica 72-hour HepG2 Assay for Cell Cycle Arrest (AID 2282914); details: high-content imaging, actives raise or lower the signal
How it was run: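 Read-out: nuclear DNA content from Hoechst 33342 high-content imaging (20x, six fields/well) after 3.7% formaldehyde fixation, fitted bidirectionally against DMSO. Treatment was 72 h in HepG2, ten concentrations 0.39–200 uM, duplicate, 0.5% DMSO.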

[7] = APR_HepG2_CellLoss_72hr: Apredica 72-hour HepG2 Assay for Cell Loss (AID 2282915); details: high-content imaging
How it was run: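 HepG2 cells exposed 72 h to compound at 0.39–200 uM (10 concentrations, duplicate) in 0.5% DMSO. Fixed with 3.7% formaldehyde and Hoechst 33342-stained. Imaged at 20x; nuclear count gives cell number, fitted bidirectionally versus DMSO.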

[8] = APR_HepG2_P-H2AX_72hr: Apredica 72-hour HepG2 Assay for H2AX Phosphorylation (AID 2282916); details: imaging, actives raise or lower the signal;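 note: phospho-histone H2A.x immunostain intensity per cell marking DNA damage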
How it was run: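 HepG2 human liver cells were exposed for 72 hr to compounds at 0.39–200 uM (10 concentrations, duplicate per plate) in 0.5% v/v DMSO. Fixed, permeabilized cells were immunolabeled for phospho-histone H2A.x with Hoechst 33342 and imaged by HCS fluorescence; bidirectional fit versus DMSO.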

[9] = APR_HepG2_MitoticArrest_72hr: Apredica 72-hour HepG2 Assay for Mitotic Arrest (AID 2282918); details: high-content imaging, actives raise or lower the signal
How it was run: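 High-content imaging of fixed human HepG2 cells after 72 h compound exposure (0.39–200 uM, duplicates, 0.5% DMSO); mitotic arrest scored from phospho-histone H3 and nuclear Hoechst staining relative to DMSO.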

[10] = APR_HepG2_MicrotubuleCSK_72hr: Apredica 72-hour HepG2 Assay for Microtubule CSK Stabilty (AID 2282919); details: HepG2 microtubule cytoskeleton, high-content imaging, actives raise or lower the signal
How it was run: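 HepG2 cells were exposed 72 hr to compound at 0.39–200 uM in duplicate (0.5% DMSO final), then fixed and permeabilized. Alpha-tubulin immunofluorescence was imaged by high-content microscopy, with bidirectional fitting against DMSO and taxol as positive control.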

[11] = APR_HepG2_P-H2AX_24hr: Apredica 24-hour HepG2 Assay for H2AX Phosphorylation (AID 2282920); details: high-content imaging, actives raise or lower the signal
How it was run: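 High-content imaging of phospho-histone H2A.x immunofluorescence, nuclei counterstained with Hoechst 33342, in fixed HepG2 cells. Compounds ran 0.39–200 uM in duplicate for 24 h, final DMSO 0.5%. Signal change fitted both directions against DMSO.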

[12] = APR_HepG2_StressKinase_72hr: Apredica 72-hour HepG2 Assay for Stress Kinase (AID 2282921); details: HepG2 stress kinase (phospho-c-Jun) imaging, actives raise or lower the signal
How it was run: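 Cells were exposed for 72 h to ten concentrations (0.39–200 uM, duplicate) at 0.5% v/v DMSO final, then fixed with 3.7% formaldehyde, permeabilized and immunostained for phospho-c-Jun (Cy3 secondary) with Hoechst nuclear counterstain.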

[13] = APR_HepG2_StressKinase_24hr: Apredica 24-hour HepG2 Assay for Stress Kinase (AID 2282922); details: HepG2 stress kinase (phospho-c-Jun) imaging, actives raise or lower the signal
How it was run: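 HepG2 cells exposed 24 h to 0.39–200 uM compound in duplicate (0.5% v/v DMSO final). Cells fixed in 3.7% formaldehyde, permeabilized and immunostained for phospho-c-Jun; read by high-content fluorescence imaging, fitted bidirectionally against DMSO.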

[14] = APR_HepG2_MitoMass_72hr: Apredica 72-hour HepG2 Assay for Mitochondrial Mass (AID 2282924); details: high-content imaging, actives raise or lower the signal;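 note: MitoTracker Red CMXRos stain intensity per cell imaged as mitochondrial mass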
How it was run: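 HepG2 cells dosed 72 hr at 0.39–200 uM (0.5% DMSO), in duplicate. MitoTracker Red CMXRos 250 nM loaded 30 min before formaldehyde fixation; high-content fluorescence imaging, bidirectional fit versus DMSO.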

[15] = ATG_CRE_CIS: Attagene CIS-FACTORIAL HepG2 Assay for human cAMP Responsive Element (CRE) binding protein 3 (AID 2282926); details: HepG2 CRE cis-reporter, Attagene multiplexed mRNA; actives raise or lower the signal
How it was run: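 Multiplexed transcription-unit reporters transfected into HepG2; 24 h dosing; RT-PCR/capillary electrophoresis fluorescence read-out; bidirectional fit vs DMSO.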

[16] = target: CCAAT/enhancer-binding protein beta (Homo sapiens) (UniProt P17676); assay: ATG_C_EBP_CIS: Attagene CIS-FACTORIAL HepG2 Assay for human CCAAT/Enhancer Binding Protein (C/EBP) beta (AID 2282927); details: HepG2 Attagene cis-factorial transcription factor reporter; actives raise or lower the signal
CCAAT/enhancer-binding protein beta (Homo sapiens), sequence (P17676 whole entry, looked up): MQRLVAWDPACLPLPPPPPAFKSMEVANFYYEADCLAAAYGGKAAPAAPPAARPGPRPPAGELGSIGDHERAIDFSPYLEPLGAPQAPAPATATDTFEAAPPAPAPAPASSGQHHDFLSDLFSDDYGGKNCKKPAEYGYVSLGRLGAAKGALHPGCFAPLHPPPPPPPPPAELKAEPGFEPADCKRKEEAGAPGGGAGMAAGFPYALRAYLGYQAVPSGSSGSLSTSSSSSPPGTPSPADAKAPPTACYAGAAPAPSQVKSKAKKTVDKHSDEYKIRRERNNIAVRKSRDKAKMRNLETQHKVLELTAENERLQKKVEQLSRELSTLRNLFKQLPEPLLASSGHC
How it was run: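 HepG2 transiently transfected with multiplexed reporter units under cis-regulatory promoters reporting endogenous C/EBPb activity. After 24 h exposure, reporter mRNA assayed by RT-PCR, fluorescent labelling, HpaI digestion and capillary electrophoresis; bidirectional fitting versus DMSO.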

[17] = ATG_CMV_CIS: Attagene CIS-FACTORIAL HepG2 Assay for human CMV (Internal Marker) (AID 2282928); details: HepG2 CMV promoter reporter, transcription factor profiling; actives raise or lower the signal;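 note: endpoint acts as a background internal control marker rather than a target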
How it was run: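 Endogenous transcription factor activity read in HepG2 via transfected cis-promoter reporter units. After 24 h dosing, reporter mRNA measured by RT-PCR/capillary electrophoresis; gain or loss of signal fit relative to DMSO.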

[18] = ATG_DR4_LXR_CIS: Attagene CIS-FACTORIAL HepG2 Assay for human Liver X Receptor (LXR), DR4 submotif (AID 2282929); details: HepG2 Attagene DR4 cis-reporter, mRNA transcription; actives raise or lower the signal
How it was run: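 Measures endogenous transcription factor activity via a DR4-driven reporter transcript in human HepG2 cells. Compounds incubated 24 h; mRNA quantified by RT-PCR and capillary electrophoresis, analysed as gain or loss of signal versus DMSO.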

[19] = target: Aryl hydrocarbon receptor (Homo sapiens) (UniProt P35869); assay: ATG_Ahr_CIS: Attagene CIS-FACTORIAL HepG2 Assay for human Aryl Hydrocarbon Receptor (Ahr) (AID 2282930); details: HepG2 AhR cis-factorial reporter transcription; actives raise or lower the signal
Aryl hydrocarbon receptor (Homo sapiens), sequence (P35869 whole entry, looked up): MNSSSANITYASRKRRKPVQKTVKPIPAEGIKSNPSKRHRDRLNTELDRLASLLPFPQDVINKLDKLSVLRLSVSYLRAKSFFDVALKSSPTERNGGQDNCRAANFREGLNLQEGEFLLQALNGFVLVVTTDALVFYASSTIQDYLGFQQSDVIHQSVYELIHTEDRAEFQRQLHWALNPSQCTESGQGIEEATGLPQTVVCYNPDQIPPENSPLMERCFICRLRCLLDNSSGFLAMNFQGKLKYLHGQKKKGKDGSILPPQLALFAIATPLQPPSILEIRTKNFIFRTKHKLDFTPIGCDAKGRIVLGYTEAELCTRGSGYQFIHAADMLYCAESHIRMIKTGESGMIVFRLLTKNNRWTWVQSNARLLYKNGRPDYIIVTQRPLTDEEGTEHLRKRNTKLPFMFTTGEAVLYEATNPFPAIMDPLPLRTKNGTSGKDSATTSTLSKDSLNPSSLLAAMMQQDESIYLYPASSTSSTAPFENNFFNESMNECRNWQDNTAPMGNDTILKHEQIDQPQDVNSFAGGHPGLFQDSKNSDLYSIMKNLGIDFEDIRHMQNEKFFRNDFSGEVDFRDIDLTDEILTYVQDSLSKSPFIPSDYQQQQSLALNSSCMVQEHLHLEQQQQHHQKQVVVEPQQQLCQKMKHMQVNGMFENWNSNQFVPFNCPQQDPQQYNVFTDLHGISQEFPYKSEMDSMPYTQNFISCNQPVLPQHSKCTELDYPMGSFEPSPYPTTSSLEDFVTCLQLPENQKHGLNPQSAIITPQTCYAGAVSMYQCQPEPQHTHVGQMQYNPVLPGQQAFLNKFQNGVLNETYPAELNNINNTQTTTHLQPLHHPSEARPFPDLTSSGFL
How it was run: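 HepG2 cells transiently transfected with cis-element-driven multiplexed reporter units; endogenous AhR activity read as reporter mRNA 24 h after dosing, via RT-PCR, 6-FAM labelling, HpaI digestion and capillary electrophoresis. Bidirectional fit relative to DMSO.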

[20] = ACEA_ER_80hr: ACEA Biosciences xCELLigence Real-Time Cell Analysis on Estrogen Receptor Agonism for Proliferation (AID 2282667; active = hit-call score of the fitted dose curve at least 0.9, where 1 is the maximum); details: T47D proliferation, impedance (xCELLigence), 80 h
How it was run: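 Real-time impedance growth kinetics of human T-47D breast cells read 80 h after dosing, gain-of-signal fitted relative to DMSO. Compounds: 1:4 serial series, top final concentration 100 uM, n = 2.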

Measured: AC50

CC(=O)[O][Hg][c]1ccccc1
active: [2] 5.21 µM | [3] 5.17 µM | [6] 28.7 µM | [7] 3.19 µM | [8] 3.55 µM | [9] 1.83 µM | [10] 2.44 µM | [11] 1.74 µM | [12] 7.33 µM | [13] 88.1 µM | [14] 83.5 µM | [15] 2.79 µM | [16] 1.64 µM
inactive: [1] | [4] | [5] | [17] | [18] | [19]

O=C1C2(Cl)C3(Cl)C4(Cl)C(Cl)(Cl)C5(Cl)C3(Cl)C1(Cl)C5(Cl)C24Cl (centres undefined)
active: [1] 44.6 µM | [2] 44.5 µM | [6] 24.7 µM | [7] 22.5 µM | [8] 113 µM | [11] 46.6 µM | [12] 106 µM | [13] 60.5 µM | [15] 14.3 µM | [16] 17.7 µM | [17] 2.8 µM | [18] 2.8 µM and 4.23 µM
inactive: [3] | [4] | [5] | [9] | [10] | [14] | [15] | [16] | [17] | [18] | [19]

O=C(O)C(F)(F)C(F)(F)C(F)(F)C(F)(F)C(F)(F)C(F)(F)F
active: [7] 14.5 µM | [8] 13.6 µM | [9] 8.69 µM | [12] 97.8 µM | [14] 13 µM
not listed: [20]
inactive: all other assays above

CC(C)(c1ccccc1)c1ccc(O)c(C(C)(C)c2ccccc2)c1
active: [2] 28.1 µM | [4] 29.4 µM | [7] 31.2 µM | [9] 29.8 µM | [11] 69.5 µM | [13] 134 µM | [14] 30.1 µM | [17] 14.9 µM
not listed: [15] | [20]
inactive: all other assays above

N#CCc1ccc(Cl)cc1
inactive: [20] | [16] | [18] | [19]

CCN1CCC2(CC1)COc1cc3c(cc12)N(C(=O)c1ccc(-c2ccc(-c4nnc(C)o4)cc2C)cc1)CC3
active: [2] 17.5 µM | [5] 7.43 µM | [7] 9.88 µM | [8] 41.7 µM | [9] 6.34 µM | [11] 28.9 µM | [12] 5.12 µM | [13] 47.9 µM | [14] 44.7 µM | [17] 5.81 µM
inactive: [1] | [3] | [4] | [6] | [10] | [15] | [16] | [18] | [19]

CC1CN1P(=O)(N1CC1C)N1CC1C (centres undefined)
inactive: [20] | [16] | [18] | [19]

CC(=O)C(Cl)C(=O)N(C)C (centres undefined)
active: [20] 0.272 µM
inactive: [16] | [18] | [19]

O=C(Nc1ccc2[nH]ccc2c1)c1cc2cc(F)ccc2n1Cc1cccc(F)c1
active: [1] 25.4 µM | [2] 22.5 µM | [3] 19.7 µM | [4] 2.08 µM | [6] 35.7 µM | [7] 17.2 µM | [8] 27.8 µM | [9] 22 µM | [11] 38.8 µM | [14] 26.9 µM | [16] 20.3 µM | [17] 11 µM | [18] 7.44 µM
inactive: [5] | [10] | [12] | [13] | [19]

ClC1(Cl)C2(Cl)C3(Cl)C4(Cl)C(Cl)(Cl)C5(Cl)C3(Cl)C1(Cl)C5(Cl)C24Cl (centres undefined)
not listed: [17] | [20]
inactive: all other assays above

CN(C)N=O
not listed: [17] | [20]
inactive: all other assays above

C=CC(=O)OCCCCCC(C)C
active: [6] 108 µM | [7] 92.1 µM
not listed: [20]
inactive: all other assays above

CCCCCCCCc1ccc(O)cc1
inactive: [1] | [3] | [4] | [5] | [8] | [10] | [11] | [12] | [13] | [16] | [17] | [18] | [19]
active: [2] 67 µM | [6] 52.5 µM | [7] 86.7 µM | [9] 98 µM | [14] 95 µM | [18] 11.2 µM

Cn1sc(Cl)cc1=O
inactive: [1] | [3] | [4] | [6] | [13] | [16] | [17] | [18]
active: [2] 109 µM | [5] 117 µM | [7] 104 µM | [8] 109 µM | [9] 97.3 µM | [10] 135 µM | [11] 110 µM | [12] 111 µM | [14] 163 µM | [19] 67.3 µM

Nc1ccc(-c2ccc(N)c(Cl)c2)cc1Cl
active: [19] 6.23 µM
inactive: [20] | [16] | [18]
